Laboratory results reported in PubChem BioAssay (NCATS).
Results filed as inconclusive are left out. The source made the active and inactive calls. The call rests on the fitted dose curve; in most records, active means well fitted curve in the direction sought with a large enough effect; inconclusive means small, poorly fitted or top-dose-only effect, or another doubt; inactive means no such curve, though single readings can be large; an effect the other way counts as inactive or inconclusive. Where a SMILES comes first, the peptide text is derived from it.

Legend:
[1] = tested on: CRL-7250; assay: Cytotoxic Profiling of Annotated Libraries Using Quantitative High-Throughput Screening (AID 1296008); conditions: Five cell lines viability, CellTiter-Glo ATP luminescence, 48-72 h; max response: hits give low values; further: nearly all actives have a fitted effect of over 60% in size; on max response: on the % scale 0 is the no-effect control and ±100 the full control effect
Outline: (§1)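 Compounds were pin-transferred onto cells and incubated 48 or 72 hr at 37 degree Celsius, 95% humidity. CellTiter-Glo was added, plates sat 10 min at room temperature, then ATP-coupled luminescence was imaged as the viability read-out.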

[2] = tested on: HEK293; assay: as above; conditions: Five cell lines viability, CellTiter-Glo ATP luminescence, 48-72 h; max response: hits give low values
Outline: as §1

[3] = tested on: HaCat; assay: as above; conditions: Five cell lines viability, CellTiter-Glo ATP luminescence, 48-72 h; max response: hits give low values
Outline: as §1

[4] = tested on: KB-3-1; assay: as above; conditions: Five cell lines viability, CellTiter-Glo ATP luminescence, 48-72 h; max response: hits give low values
Outline: as §1

[5] = tested on: NIH3T3; assay: as above; conditions: Five cell lines viability, CellTiter-Glo ATP luminescence, 48-72 h; max response: hits give low values
Outline: as §1

[6] = tested on: HACAT; assay: qHTS assay to identify novel small-molecules to repurpose for Merkel cell carcinoma treatment (AID 1296009); conditions: MCC and control cell lines, CellTiter-Glo viability, 72 h; at 44.8 µM (top of the series) unless noted; further: nearly all actives have a fitted effect of over 60% in size
Outline: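 qHTS format: cells treated with library compounds in DMSO across 8 (NPC) or 11 (MIPE) concentrations. Readout after 72 hr at 37 degree celsius was CellTiter-Glo luminescence.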

[7] = tested on: C33A; assay: Primary qHTS to identify gynecologic anti-cancer compounds using libraries of approved drugs and bioactive compounds (AID 1345084); conditions: Gynecologic cancer cell panel viability, ATPlite luminescence, 48 h; series mostly up to 57.5 µM; further: on the % scale 0 is the no-effect control and ±100 the full control effect; nearly all actives have a fitted effect of over 55% in size
Outline: (§2)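 ATP-based viability (ATPlite), 1,000 cells/well, 16 h pre-incubation, 48 h compound at 37 C, 5% CO2, 15 min RT before read.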

[8] = tested on: CAOV3; assay: as above; conditions: Gynecologic cancer cell panel viability, ATPlite luminescence, 48 h; series mostly up to 57.5 µM
Outline: as §2

[9] = tested on: CASKI; assay: as above; conditions: Gynecologic cancer cell panel viability, ATPlite luminescence, 48 h; series mostly up to 57.5 µM
Outline: as §2

[10] = tested on: Es-2; assay: as above; conditions: Gynecologic cancer cell panel viability, ATPlite luminescence, 48 h; series mostly up to 57.5 µM
Outline: as §2

[11] = tested on: HeLa; assay: as above; conditions: Gynecologic cancer cell panel viability, ATPlite luminescence, 48 h; series mostly up to 57.5 µM
Outline: as §2

[12] = tested on: Hek293T; assay: as above; conditions: Gynecologic cancer cell panel viability, ATPlite luminescence, 48 h, control line for the selectivity index; series mostly up to 57.5 µM
Outline: as §2

[13] = tested on: JEG-3; assay: as above; conditions: Gynecologic cancer cell panel viability, ATPlite luminescence, 48 h; series mostly up to 57.5 µM
Outline: as §2

COc1cc(C(=O)OC[C@@]2(O)CO[C@@H](O[C@H]3[C@H](Oc4ccc(O)cc4)O[C@H](CO)[C@@H](O)[C@@H]3O)[C@@H]2O)cc(OC)c1O
inactive: outcome [1] | max response [2] -3.3% | outcome [3] | max response [4] -0.593% | max response [5] -1.11% | outcome [6] inactive [at 17.4 µM] | Potency [7] | Potency [8] | outcome [9] | Potency [10] | Potency [11] | Potency [12] | Potency [13]

CC1(C(=O)O)CCCC2(C)C3CC4C5CC3(CCC12)CC45C (stereo not drawn)
inactive: max response [1] -3.47% | max response [2] 2.22% | outcome [3] | max response [4] 4.9% | max response [5] -21.3% | outcome [6] | Potency [7] | Potency [8] | outcome [9] | Potency [10] | Potency [11] | Potency [12] | Potency [13]

COC1OC(O)C2(CCC3(O2)C(C)CC2OC(=O)C4(C)CCCC3(C)C24)C1O (stereo not drawn)
inactive: outcome [1] | max response [2] -1.02% | outcome [3] | max response [4] -1.51% | max response [5] 1.38% | outcome [6] | Potency [7] | Potency [8] | outcome [9] | Potency [10] | Potency [11] | Potency [12] | Potency [13]

Cc1ncc([N+](=O)[O-])n1C[C@H](O)CN1CCOCC1
inactive: outcome [1] | max response [2] 2.87% | outcome [3] | outcome [4] | max response [5] -3.55% | outcome [6] | Potency [7] | Potency [8] | outcome [9] | Potency [10] | Potency [11] | Potency [12] | Potency [13]

NC(=O)NCCCC(NC(=O)Cc1ccccc1)C(=O)O (stereo not drawn)
inactive: outcome [1] | max response [2] -0.44% | outcome [3] | max response [4] 3.03% | max response [5] 3.99% | outcome [6] | Potency [7] | Potency [8] | outcome [9] | Potency [10] | Potency [11] | Potency [12] | Potency [13]

CC(C)=CC[C@H]1O[C@]2(O)C([C@H]3CCC4[C@@]5(C)CC[C@H](O[C@@H]6O[C@H](CO)[C@H](O)[C@H](O[C@@H]7O[C@H](CO)[C@@H](O)[C@H](O)[C@H]7O)[C@H]6O[C@@H]6O[C@@H](C)[C@H](O)[C@@H](O)[C@H]6O)C(C)(C)C5CC[C@@]4(C)[C@]3(C)[C@H]2O)[C@@]1(C)O (stereo partly drawn)
inactive: max response [1] 0.206% | max response [2] 2.46% | outcome [3] | max response [4] 9.9% | max response [5] 0.989% | outcome [6] inactive [at 9.27 µM] | activity change, negative = cytotoxicity [7] 1.02% [at 11.6 µM] | activity change, negative = cytotoxicity [8] 7.68% [at 11.6 µM] | activity change, negative = cytotoxicity [9] -0.575% [at 11.6 µM] | activity change, negative = cytotoxicity [10] -1.48% [at 11.6 µM] | activity change, negative = cytotoxicity [11] -4.09% [at 11.6 µM] | activity change, negative = cytotoxicity [12] 0.87% [at 11.6 µM] | activity change, negative = cytotoxicity [13] 13.4% [at 11.6 µM]

OC[C@H]1O[C@@H](OC[C@H]2O[C@@H](OCc3ccccc3)[C@H](O)[C@@H](O)[C@@H]2O)[C@H](O)[C@@H](O)[C@@H]1O
inactive: outcome [1] | max response [2] -4.26% | outcome [3] | outcome [4] | max response [5] -6.32% | outcome [6] inactive [at 17.4 µM] | Potency [7] | Potency [8] | outcome [9] | Potency [10] | Potency [11] | Potency [12] | Potency [13]

CC(C)CC(c1c(O)c(C=O)c(O)c(C=O)c1O)C1CCC(C)(O)C2CC(C(C)(C)O)CCC12C (stereo not drawn)
inactive: max response [1] -4.35% | max response [2] -7.48% | outcome [3] | outcome [4] | max response [5] 0.233% | outcome [6] inactive [at 17.4 µM] | Potency [7] | Potency [8] | outcome [9] | Potency [10] | Potency [11] | Potency [12] | Potency [13]

CC(C)C1NC(=O)CNC(=O)C2CCCN2C(=O)C(Cc2c[nH]c3ccccc23)NC(=O)CNC(=O)C(Cc2ccc(O)cc2)NC(=O)CNC1=O (stereo not drawn) (cyclo(GVGYGWP); configuration not given here)
inactive: max response [1] -2.61% | max response [2] 3.25% | outcome [3] | outcome [4] | max response [5] -0.317% | outcome [6] inactive [at 17.4 µM] | Potency [7] | Potency [8] | outcome [9] | Potency [10] | Potency [11] | Potency [12] | Potency [13]

CC[C@@H](C)[C@H](N)C(=O)N1Cc2ccccc2C1
inactive: max response [1] -11.3% | max response [2] -17.7% | outcome [3] | max response [4] -3.64% | max response [5] 0.412% | outcome [6] | Potency [7] | Potency [8] | outcome [9] | Potency [10] | Potency [11] | Potency [12] | Potency [13]

C[C@@H]1O[C@@H](O[C@H]2[C@@H]3C=CO[C@@H](O[C@@H]4O[C@H](CO)[C@@H](O)[C@H](O)[C@H]4O)[C@@H]3[C@@]3(CO)O[C@@H]23)[C@H](O)[C@H](O)[C@H]1OC(=O)/C=C/c1ccc(O)cc1
inactive: max response [1] -9.97% | max response [2] 1.82% | outcome [3] | max response [4] -5.93% | max response [5] -3.44% | outcome [6] inactive [at 17.4 µM] | Potency [7] | Potency [8] | outcome [9] | Potency [10] | Potency [11] | Potency [12] | Potency [13]

CC1(C)CC[C@]2(C(=O)O)[C@H](O)C[C@]3(C)C(=CCC4[C@@]5(C)CC[C@H](O[C@@H]6OC[C@@H](O)[C@H](O)[C@H]6O)[C@@](C)(C(=O)O)C5CC[C@]43C)[C@@H]2C1 (stereo partly drawn)
inactive: max response [1] -5.63% | max response [2] 0.0666% | outcome [3] | max response [4] 9.63% | max response [5] 0.796% | outcome [6] inactive [at 17.4 µM] | Potency [7] | Potency [8] | outcome [9] | Potency [10] | Potency [11] | Potency [12] | Potency [13]

O=C(OCC(O)CO[C@@H]1O[C@H](C(=O)O)[C@@H](O)[C@H](O)[C@H]1O)c1ccccc1 (stereo partly drawn)
inactive: max response [1] 4.18% | max response [2] -2.05% | outcome [3] | max response [4] 0.261% | max response [5] 0.296% | outcome [6] | Potency [7] | Potency [8] | outcome [9] | Potency [10] | Potency [11] | Potency [12] | Potency [13]

CC(C)=CCc1c(O)cc2oc3cc(C)cc(O)c3c2c1C
inactive: max response [1] 2.07% | max response [2] -2.32% | outcome [3] | max response [4] -6.44% | max response [5] 3.67% | outcome [6] | Potency [7] | Potency [8] | outcome [9] | Potency [10] | Potency [11] | Potency [12] | Potency [13]

C[C@@H]1O[C@@H](OC(=O)Cc2ccccc2)[C@H](O)[C@H](O)[C@H]1O
inactive: max response [1] 2.73% | max response [2] -2.15% | outcome [3] | max response [4] 6.7% | outcome [5] | outcome [6] | Potency [7] | Potency [8] | outcome [9] | Potency [10] | Potency [11] | Potency [12] | Potency [13]

COC(=O)C(CC1CCCC1)c1ccc(S(C)(=O)=O)cc1 (stereo not drawn)
inactive: outcome [1] | max response [2] 0.176% | outcome [3] | outcome [4] | max response [5] 2.5% | outcome [6] | Potency [7] | Potency [8] | outcome [9] | Potency [10] | Potency [11] | Potency [12] | Potency [13]
